Test results published in the supplement of paper PMC10849652.
Of roughly 8,800 targets only a part is listed; those with a hit were picked by preference. About 0.5% of all pairs of compound and target were hits. Values without a mark were called inactive.

Assays:
Assay in all cases: log2 fold change, soluble protein after heating vs DMSO (PISA); higher = thermal stabilisation; K562 lysate, 10 uM; active = over 0.2 and 3.5 SD of the protein, either way, in both replicates (recomputed)
alvocidib = compound: CN1CC[C@H](c2c(O)cc(O)c3c(=O)cc(-c4ccccc4Cl)oc23)[C@H](O)C1 [alvocidib]
In short: (§1)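 Dounce homogenisation of K562 pellets in PBS pH 7.4 with 1 mM MgCl2 produced a crude extract, used at 1 mg/mL protein. Exposure to 10 μM compound lasted 30 min, and aliquots were then heated for 3 min across 48°C-58°C, pooled and brought to 0.5% NP-40 at 4°C. The supernatant after 21,000xg for 90 min was quantified by TMTpro 16plex LC-MS/MS with channel sums equalised. Duplicate values are given as log-two fold change in thermal stability relative to solvent controls.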

Tubastatin A = compound: CN1CCc2c(c3ccccc3n2Cc2ccc(C(=O)NO)cc2)C1 [Tubastatin A]
In short: as §1

[1] = compound: CNC(=O)C1=CC=CC=C1NC2=NC(=NC=C2Cl)NC3=C(C=C(C=C3)N4CCOCC4)OC
In short: as §1

defactinib = compound: CNC(=O)c1ccc(Nc2ncc(C(F)(F)F)c(NCc3nccnc3N(C)S(C)(=O)=O)n2)cc1 [defactinib]
In short: as §1

[2] = compound: CNc1nc(-c2ccc3c(N)n[nH]c3c2)cc(N2C[C@@H](C(=O)NC3CCCCC3)CC[C@H]2C)n1
In short: as §1

encorafenib = compound: COC(=O)N[C@@H](C)CNc1nccc(-c2cn(C(C)C)nc2-c2cc(Cl)cc(NS(C)(=O)=O)c2F)n1 [encorafenib]
In short: as §1

[3] = compound: COC(=O)[C@H](CCSC)NC(=O)C1=C(C=C(C=C1)NC[C@H](CS)N)C2=CC=CC=C2
In short: as §1

alisertib = compound: COc1cc(Nc2ncc3c(n2)-c2ccc(Cl)cc2C(c2c(F)cccc2OC)=NC3)ccc1C(=O)O [alisertib]
In short: as §1

[4] = compound: COc1cc2nc(-c3cc(F)ccc3O)nc(N[C@@H]3CNC[C@H]3C(C)(C)O)c2cc1OC
In short: as §1

gefitinib = compound: COc1cc2ncnc(Nc3ccc(F)c(Cl)c3)c2cc1OCCCN1CCOCC1 [gefitinib]
In short: as §1

lapatinib = compound: CS(=O)(=O)CCNCc1ccc(-c2ccc3ncnc(Nc4ccc(OCc5cccc(F)c5)c(Cl)c4)c3c2)o1 [lapatinib]
In short: as §1

pictilisib = compound: CS(=O)(=O)N1CCN(Cc2cc3nc(-c4cccc5[nH]ncc45)nc(N4CCOCC4)c3s2)CC1 [pictilisib]
In short: as §1

crizotinib = compound: C[C@@H](Oc1cc(-c2cnn(C3CCNCC3)c2)cnc1N)c1c(Cl)ccc(F)c1Cl [crizotinib]
In short: as §1

[5] = compound: C[C@H](C1=CC=C(C=C1)C(=O)NC2=C3C=CNC3=NC=C2)N
In short: as §1

duvelisib = compound: C[C@H](Nc1ncnc2nc[nH]c12)c1cc2cccc(Cl)c2c(=O)n1-c1ccccc1 [duvelisib]
In short: as §1

gandotinib = compound: Cc1cc(Nc2cc(CN3CCOCC3)c3nc(C)c(Cc4ccc(Cl)cc4F)n3n2)n[nH]1 [gandotinib]
In short: as §1

tozasertib = compound: Cc1cc(Nc2cc(N3CCN(C)CC3)nc(Sc3ccc(NC(=O)C4CC4)cc3)n2)n[nH]1 [tozasertib]
In short: as §1

doramapimod = compound: Cc1ccc(-n2nc(C(C)(C)C)cc2NC(=O)Nc2ccc(OCCN3CCOCC3)c3ccccc23)cc1 [doramapimod]
In short: as §1

bafetinib = compound: Cc1ccc(NC(=O)c2ccc(CN3CC[C@H](N(C)C)C3)c(C(F)(F)F)c2)cc1Nc1nccc(-c2cncnc2)n1 [bafetinib]
In short: as §1

[6] = compound: Cc1cccc(CC(=O)N2CCc3c2ccc(-c2cn(C)c4ncnc(N)c24)c3F)n1
In short: as §1

Sequence of UniProt Q16594 (Q16594 whole entry, looked up): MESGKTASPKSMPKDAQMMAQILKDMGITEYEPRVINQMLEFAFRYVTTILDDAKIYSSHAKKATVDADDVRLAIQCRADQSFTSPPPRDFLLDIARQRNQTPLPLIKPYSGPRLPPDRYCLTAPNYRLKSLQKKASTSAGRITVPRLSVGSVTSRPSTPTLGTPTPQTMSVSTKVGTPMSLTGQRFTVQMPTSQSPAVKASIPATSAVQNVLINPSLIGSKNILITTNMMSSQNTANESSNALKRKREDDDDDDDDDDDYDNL
Sequence of UniProt Q9HBM1 (Q9HBM1 whole entry, looked up): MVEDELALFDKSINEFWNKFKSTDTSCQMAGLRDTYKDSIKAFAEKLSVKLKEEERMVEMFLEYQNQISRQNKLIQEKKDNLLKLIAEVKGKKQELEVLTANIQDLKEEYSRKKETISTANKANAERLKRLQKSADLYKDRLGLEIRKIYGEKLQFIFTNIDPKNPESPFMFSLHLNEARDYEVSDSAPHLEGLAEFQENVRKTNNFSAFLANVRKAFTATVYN
Sequence of UniProt Q9H2D1 (Q9H2D1 whole entry, looked up): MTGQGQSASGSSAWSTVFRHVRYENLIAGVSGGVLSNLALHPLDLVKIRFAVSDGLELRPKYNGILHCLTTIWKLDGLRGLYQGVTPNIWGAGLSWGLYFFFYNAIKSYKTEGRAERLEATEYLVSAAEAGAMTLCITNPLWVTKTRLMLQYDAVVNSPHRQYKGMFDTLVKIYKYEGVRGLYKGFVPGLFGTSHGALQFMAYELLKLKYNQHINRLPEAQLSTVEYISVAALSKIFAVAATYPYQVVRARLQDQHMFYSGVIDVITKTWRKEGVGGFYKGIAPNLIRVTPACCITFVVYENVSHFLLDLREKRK
Sequence of UniProt P53985 (P53985 whole entry, looked up): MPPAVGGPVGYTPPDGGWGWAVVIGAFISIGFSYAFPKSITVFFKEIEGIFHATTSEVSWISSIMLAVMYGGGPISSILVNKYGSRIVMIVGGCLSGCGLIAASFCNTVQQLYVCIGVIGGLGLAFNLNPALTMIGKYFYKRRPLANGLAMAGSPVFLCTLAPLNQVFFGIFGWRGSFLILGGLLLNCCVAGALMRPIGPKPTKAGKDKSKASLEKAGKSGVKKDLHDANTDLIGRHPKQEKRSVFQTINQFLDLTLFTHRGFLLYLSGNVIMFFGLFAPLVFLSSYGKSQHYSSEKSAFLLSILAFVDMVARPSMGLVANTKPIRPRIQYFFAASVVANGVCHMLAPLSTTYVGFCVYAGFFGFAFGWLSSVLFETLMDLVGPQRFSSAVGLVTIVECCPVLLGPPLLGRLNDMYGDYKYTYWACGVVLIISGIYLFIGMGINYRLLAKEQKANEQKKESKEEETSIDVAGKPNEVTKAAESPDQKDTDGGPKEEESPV
Sequence of UniProt Q16629 (Q16629 whole entry, looked up): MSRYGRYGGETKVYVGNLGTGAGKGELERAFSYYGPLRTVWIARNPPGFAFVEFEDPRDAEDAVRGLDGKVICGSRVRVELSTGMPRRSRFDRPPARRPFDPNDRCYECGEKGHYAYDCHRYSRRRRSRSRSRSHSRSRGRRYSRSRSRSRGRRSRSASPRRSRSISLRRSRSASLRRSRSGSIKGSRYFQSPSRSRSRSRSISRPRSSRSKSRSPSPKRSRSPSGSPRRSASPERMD
Sequence of UniProt O95347 (O95347 whole entry, looked up): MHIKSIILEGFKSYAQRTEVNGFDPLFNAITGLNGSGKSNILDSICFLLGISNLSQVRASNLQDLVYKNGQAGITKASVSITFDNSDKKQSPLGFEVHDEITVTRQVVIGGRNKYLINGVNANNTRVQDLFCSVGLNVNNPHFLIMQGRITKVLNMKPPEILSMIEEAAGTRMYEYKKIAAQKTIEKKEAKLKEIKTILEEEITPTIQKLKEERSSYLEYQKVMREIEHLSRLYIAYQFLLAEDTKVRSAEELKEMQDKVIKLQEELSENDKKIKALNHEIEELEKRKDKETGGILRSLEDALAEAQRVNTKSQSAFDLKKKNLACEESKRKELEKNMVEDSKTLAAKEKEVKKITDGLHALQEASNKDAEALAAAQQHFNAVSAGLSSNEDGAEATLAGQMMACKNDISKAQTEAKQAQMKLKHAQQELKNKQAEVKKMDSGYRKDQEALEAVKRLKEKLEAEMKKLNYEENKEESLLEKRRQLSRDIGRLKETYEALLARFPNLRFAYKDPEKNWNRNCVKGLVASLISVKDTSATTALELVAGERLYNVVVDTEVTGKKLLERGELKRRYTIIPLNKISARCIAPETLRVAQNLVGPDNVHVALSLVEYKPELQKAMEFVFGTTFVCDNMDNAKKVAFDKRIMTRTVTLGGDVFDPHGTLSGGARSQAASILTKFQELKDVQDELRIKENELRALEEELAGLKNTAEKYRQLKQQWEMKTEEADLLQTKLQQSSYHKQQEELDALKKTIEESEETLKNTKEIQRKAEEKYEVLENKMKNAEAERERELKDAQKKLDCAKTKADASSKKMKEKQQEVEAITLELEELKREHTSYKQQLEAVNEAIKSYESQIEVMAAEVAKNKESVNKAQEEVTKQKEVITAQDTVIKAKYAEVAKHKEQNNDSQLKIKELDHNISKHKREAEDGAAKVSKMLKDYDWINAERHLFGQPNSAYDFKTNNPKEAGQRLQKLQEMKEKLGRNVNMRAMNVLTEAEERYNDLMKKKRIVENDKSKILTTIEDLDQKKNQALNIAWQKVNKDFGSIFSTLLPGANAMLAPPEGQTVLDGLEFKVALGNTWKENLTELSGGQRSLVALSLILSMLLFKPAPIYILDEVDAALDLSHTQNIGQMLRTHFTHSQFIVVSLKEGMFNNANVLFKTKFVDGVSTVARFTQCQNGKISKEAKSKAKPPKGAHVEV
Sequence of UniProt P62316 (P62316 whole entry, looked up): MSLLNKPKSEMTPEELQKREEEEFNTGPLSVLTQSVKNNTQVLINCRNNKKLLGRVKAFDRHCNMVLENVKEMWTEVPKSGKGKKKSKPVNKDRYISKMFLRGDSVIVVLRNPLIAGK
Sequence of UniProt Q16563 (Q16563 whole entry, looked up): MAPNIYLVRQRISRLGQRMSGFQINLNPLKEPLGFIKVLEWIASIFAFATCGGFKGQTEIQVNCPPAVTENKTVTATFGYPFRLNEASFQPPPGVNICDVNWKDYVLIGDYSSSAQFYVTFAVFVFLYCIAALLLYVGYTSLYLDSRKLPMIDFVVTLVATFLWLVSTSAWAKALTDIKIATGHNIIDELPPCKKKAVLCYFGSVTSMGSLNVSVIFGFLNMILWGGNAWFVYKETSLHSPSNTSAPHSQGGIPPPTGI
Sequence of UniProt Q96KF7 (Q96KF7 whole entry, looked up): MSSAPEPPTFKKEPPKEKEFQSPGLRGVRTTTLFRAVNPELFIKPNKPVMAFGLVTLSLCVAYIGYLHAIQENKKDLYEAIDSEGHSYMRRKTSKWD
Sequence of UniProt Q9NTJ3 (Q9NTJ3 whole entry, looked up): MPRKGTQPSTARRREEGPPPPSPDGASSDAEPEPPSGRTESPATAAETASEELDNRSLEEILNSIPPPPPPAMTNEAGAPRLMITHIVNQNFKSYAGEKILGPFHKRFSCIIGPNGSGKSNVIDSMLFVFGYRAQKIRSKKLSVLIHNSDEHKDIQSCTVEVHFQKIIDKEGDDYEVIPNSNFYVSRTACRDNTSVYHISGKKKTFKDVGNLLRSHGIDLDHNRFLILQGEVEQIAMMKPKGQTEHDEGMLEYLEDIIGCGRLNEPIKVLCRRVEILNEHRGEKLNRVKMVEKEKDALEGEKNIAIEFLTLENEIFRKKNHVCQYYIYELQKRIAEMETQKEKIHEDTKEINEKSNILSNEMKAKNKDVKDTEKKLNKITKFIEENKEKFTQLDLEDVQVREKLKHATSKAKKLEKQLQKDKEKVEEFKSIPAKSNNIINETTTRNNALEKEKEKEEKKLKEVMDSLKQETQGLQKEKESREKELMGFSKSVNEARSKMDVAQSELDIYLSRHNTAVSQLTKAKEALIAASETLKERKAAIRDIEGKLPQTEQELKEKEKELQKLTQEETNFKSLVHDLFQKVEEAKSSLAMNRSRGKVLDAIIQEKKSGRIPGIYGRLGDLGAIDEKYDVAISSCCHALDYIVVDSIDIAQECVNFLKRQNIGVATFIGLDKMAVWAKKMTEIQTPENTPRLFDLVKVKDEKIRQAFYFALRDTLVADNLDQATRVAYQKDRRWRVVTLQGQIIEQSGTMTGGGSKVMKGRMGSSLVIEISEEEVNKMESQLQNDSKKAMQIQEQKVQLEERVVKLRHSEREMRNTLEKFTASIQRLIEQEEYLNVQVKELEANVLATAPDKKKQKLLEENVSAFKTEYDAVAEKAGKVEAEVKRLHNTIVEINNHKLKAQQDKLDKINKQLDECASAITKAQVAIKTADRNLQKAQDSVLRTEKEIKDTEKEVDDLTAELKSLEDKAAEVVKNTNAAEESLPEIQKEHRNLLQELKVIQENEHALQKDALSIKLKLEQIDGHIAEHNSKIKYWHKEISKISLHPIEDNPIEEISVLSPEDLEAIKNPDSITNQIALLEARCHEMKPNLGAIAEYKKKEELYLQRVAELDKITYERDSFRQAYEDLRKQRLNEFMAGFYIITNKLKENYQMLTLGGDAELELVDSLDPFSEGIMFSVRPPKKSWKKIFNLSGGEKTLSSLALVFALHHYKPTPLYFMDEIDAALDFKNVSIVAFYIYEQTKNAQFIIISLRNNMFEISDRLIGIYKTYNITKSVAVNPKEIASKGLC
Sequence of UniProt Q9UNE7 (Q9UNE7 whole entry, looked up): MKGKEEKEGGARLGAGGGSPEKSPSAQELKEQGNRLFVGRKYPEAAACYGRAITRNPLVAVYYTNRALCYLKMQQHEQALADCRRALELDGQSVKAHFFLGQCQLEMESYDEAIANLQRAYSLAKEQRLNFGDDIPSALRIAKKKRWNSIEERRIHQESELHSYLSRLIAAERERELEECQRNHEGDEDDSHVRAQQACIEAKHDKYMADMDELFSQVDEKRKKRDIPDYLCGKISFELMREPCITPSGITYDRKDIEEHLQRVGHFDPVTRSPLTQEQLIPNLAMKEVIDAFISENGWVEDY

Row | Target | log2 fold change (alvocidib) | log2 fold change (Tubastatin A) | log2 fold change [1] | log2 fold change (defactinib) | log2 fold change [2] | log2 fold change (encorafenib) | log2 fold change [3] | log2 fold change (alisertib) | log2 fold change [4] | log2 fold change (gefitinib) | log2 fold change (lapatinib) | log2 fold change (pictilisib) | log2 fold change (crizotinib) | log2 fold change [5] | log2 fold change (duvelisib) | log2 fold change (gandotinib) | log2 fold change (tozasertib) | log2 fold change (doramapimod) | log2 fold change (bafetinib) | log2 fold change [6]
1 | TANGO6 (UniProt Q9C0B7) | -0.094 | -0.031 | -0.005 | -0.047 | 0 | -0.024 | -0.009 | -0.022 | 0.027 | 0.117 | -0.054 | -0.002 | -0.065 | -0.102 | 0.005 | 0.037 | -0.023 | 0.014 | -0.064 | 0.115
2 | SMIM8 (UniProt Q96KF7) | -0.01 | 0.034 | -0.041 | 0.034 | 0.066 | 0.028 | 0.078 | 0.062 | 0.014 | -0.015 | -0.053 | -0.079 | -0.041 | -0.146 | 0.019 | 0.128 | -0.038 | -0.059 | -0.035 | 0.018
3 | SMC2 (UniProt O95347) | 0.039 | -0.087 | -0.004 | -0.003 | -0.022 | -0.005 | 0.047 | 0.005 | 0.003 | -0.003 | -0.019 | 0.013 | -0.028 | 0.121 | -0.009 | -0.177 | 0.014 | 0.037 | -0.02 | -0.059
4 | STK11IP (UniProt Q8N1F8) | 0.013 | -0.005 | -0.025 | 0.041 | -0.014 | 0.053 | 0.062 | -0.026 | 0.025 | 0.069 | 0.022 | 0.012 | -0.022 | 0.004 | -0.052 | -0.019 | -0.014 | 0.037 | -0.008 | 0.036
5 | SLC16A1 (UniProt P53985) | -0.133 | -0.012 | 0.042 | -0.007 | 0.024 | -0.016 | -0.059 | 0.045 | 0.018 | 0.032 | -0.009 | 0.019 | 0.006 | -0.341 (active) | -0.011 | 0.22 | -0.008 | -0.017 | -0.041 | 0.246 (active)
6 | TAF9 (UniProt Q16594) | 0.032 | -0.026 | 0.014 | -0.03 | -0.004 | 0.099 | -0.041 | 0.004 | 0.038 | 0.084 | -0.06 | -0.018 | -0.004 | 0.188 | 0.084 | -0.002 | 0.156 | 0.001 | 0.018 | -0.057
7 | SMC4 (UniProt Q9NTJ3) | 0.03 | -0.079 | -0.006 | -0.003 | -0.008 | 0.004 | 0.024 | 0.001 | 0 | -0.024 | -0.028 | -0.002 | -0.007 | 0.068 | 0.009 | -0.154 | -0.012 | -0.026 | -0.021 | -0.051
8 | SSB (UniProt E7ERC4) | 0.132 | 0.154 | -0.072 | -0.285 | -0.023 | 0.081 | 0.013 | -0.091 | 0.095 | 0.072 | -0.151 | -0.15 | -0.103 | 1.41 (active) | 0.141 | -0.263 | -0.028 | 0.032 | -0.271 | -0.121
9 | SYPL1 (UniProt Q16563) | -0.132 | 0.057 | -0.007 | -0.014 | 0.029 | 0.013 | -0.022 | 0.016 | 0.012 | -0.033 | 0.015 | -0.025 | -0.001 | -0.376 (active) | 0.004 | 0.16 | -0.028 | -0.009 | -0.034 | 0.163
10 | SRSF7 (UniProt Q16629) | -0.2 | -0.005 | -0.057 | -0.06 | 0.051 | 0.032 | 0.049 | 0.006 | 0.038 | 0.067 | -0.061 | 0.075 | 0.084 | -0.218 (active) | 0.058 | 0 | 0.036 | -0.01 | 0.05 | 0.194
11 | SYNE2 isoform 2 (UniProt Q8WXH0) | -0.415 | 0.143 | -0.117 | -0.139 | -0.003 | -0.036 | 0.004 | 0.037 | 0.034 | -0.059 | -0.082 | -0.103 | 0.058 | -0.93 (active) | 0.073 | 0.296 | -0.003 | 0.183 | -0.194 | 0.397
12 | STK38 (UniProt Q15208) | 0.014 | -0.056 | 0.912 (active) | 0.502 (active) | -0.037 | -0.033 | 0.056 | 0.003 | 0.266 | 0.005 | -0.024 | 0.061 | 0.001 | 0.017 | 0.017 | 0.159 | 0.029 | -0.001 | -0.104 | -0.071
13 | SNRPD2 (UniProt P62316) | -0.054 | 0.027 | -0.003 | -0.019 | 0.021 | 0.005 | -0.027 | 0.014 | 0.029 | -0.02 | 0.017 | -0.01 | 0.016 | -0.055 | 0.018 | 0.057 | -0.014 | -0.009 | 0.078 | 0.052
14 | STUB1 (UniProt Q9UNE7) | -0.012 | -0.193 | 0.003 | -0.029 | 0.026 | -0.025 | 0.135 | 0.003 | 0.007 | -0.003 | -0.01 | -0.012 | -0.035 | 0.004 | -0.01 | -0.073 | -0.006 | 0.019 | -0.054 | 0.05
15 | SPC25 (UniProt Q9HBM1) | -0.015 | 0.009 | 0.024 | -0.017 | -0.014 | 0.034 | 0.014 | -0.008 | -0.043 | -0.011 | 0.029 | 0.029 | 0.001 | -0.01 | -0.021 | -0.007 | -0.013 | -0.005 | -0.031 | 0.011
16 | SLC25A32 (UniProt Q9H2D1) | -0.05 | 0.037 | -0.01 | 0.03 | 0.052 | 0.04 | 0.01 | 0.036 | 0.001 | -0.033 | -0.032 | -0.005 | -0.017 | -0.151 | -0.014 | 0.098 | -0.038 | -0.019 | -0.022 | 0.1
